Assay in all cases: NCI-60 one-dose screen, 48 h (100 = growth as untreated, 0 = no growth, -100 = all killed)
The test system of one test is DU-145 prostate. As to conditions: 10 µM unless noted.
Another test concerns K-562 leukemia. To be noted: 10 µM unless noted.
A further test concerns MALME-3M melanoma. To be noted: 10 µM unless noted.
The next test relates to MDA-MB-231 breast. To be noted: 10 µM unless noted.
In a further test the test system is RXF 393 renal. As to conditions: 10 µM unless noted.
The next test concerns SF-268 CNS. As to conditions: 10 µM unless noted.
In a further test the test system is SF-295 CNS. As to conditions: 10 µM unless noted.
Another test has as its system SF-539 CNS. To be noted: 10 µM unless noted.
The subject of another test is UACC-257 melanoma. As to conditions: 10 µM unless noted.
In the next test the test system is M14 melanoma. To be noted: 10 µM unless noted.
In a further test the test system is HCT-15 colon. As to conditions: 10 µM unless noted.
For the next test, the system named is HT29 colon. As to conditions: 10 µM unless noted.
A further test concerns SNB-75 CNS. As to conditions: 10 µM unless noted.
Another test deals with U251 CNS. To be noted: 10 µM unless noted.
A further test has as its system PC-3 prostate. To be noted: 10 µM unless noted.
The test system of a further test is SK-MEL-5 melanoma. As to conditions: 10 µM unless noted.
Another test relates to LOX IMVI melanoma. As to conditions: 10 µM.
In another test the test system is SK-MEL-28 melanoma. To be noted: 10 µM unless noted.
For another test, the system named is UACC-62 melanoma. As to conditions: 10 µM unless noted.
A further test has as its system SNB-19 CNS. To be noted: 10 µM unless noted.

Molecules are shown by their SMILES. This is part of a sample that, as a whole, favours compounds with a hit. Of some 83,000 tested, about 20% had one in any assay.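 How to read the values: 0–100, growth inhibition (40 = 60% inhibited); 0, no net growth; -100 to 0, cell death (-40 = 40% of starting cells died; -100 = all dead).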 A number with no mark means an inactive call. Active and inactive are the calls of the source. How the source made its calls: active means growth percent below 10; inactive means the rest.

Consider `O=C(c1ccc(Cl)cc1)c1ccc(OCCCN2CCN(c3ccncc3)CC2)cc1`, for which the growth is 62.1% in the test on DU-145 prostate; 1.45% (active) in the test with K-562 leukemia; -54.1% (active) in the test with MALME-3M melanoma; 17.2% with MDA-MB-231 breast; 32.8% in the test on RXF 393 renal; 73.2% with SF-268 CNS. In addition, the growth in the test with SF-295 CNS was 17.6%; in the test with SF-539 CNS, 16.7%; in the test with UACC-257 melanoma, 42.4%; in the test with M14 melanoma, -36.2% (active); in the test with HCT-15 colon, -18.6% (active); in the test with HT29 colon, 11.2%. Moreover, the growth was 69.4% in the test with SNB-75 CNS; 28.6% in the test on U251 CNS; 26.9% in the test on PC-3 prostate; -47.7% (active) in the test with SK-MEL-5 melanoma; 10.1% in the test on LOX IMVI melanoma; 14.8% with SK-MEL-28 melanoma.
For `Cc1cc2c(cc1Cl)C(=O)/C(=C/c1ccc(F)cc1)O2`, the growth was 118% in the test on DU-145 prostate; 77.6% in the test with K-562 leukemia; 100% in the test on MALME-3M melanoma; 90.1% in the test on MDA-MB-231 breast; 95.7% in the test on RXF 393 renal; 117% with SF-268 CNS. The growth in the test on SF-295 CNS was 98.9%; with SF-539 CNS, 85.9%; with UACC-257 melanoma, 106%; in the test on M14 melanoma, 96.8%; in the test on HCT-15 colon, 97.8%; in the test with HT29 colon, 102%. In addition, the growth in the test on SNB-75 CNS is 95%; with U251 CNS it was 89.9%; with PC-3 prostate it was 91.1%; in the test with SK-MEL-5 melanoma it was 93%; with UACC-62 melanoma it was 76.6%; with SK-MEL-28 melanoma, 111%.
With `CC(C)CSc1nc(NCCc2c[nH]c3ccccc23)c(C#N)c(-c2ccc(F)cc2)n1`, the growth is 58.6% with DU-145 prostate; 18.9% in the test with K-562 leukemia; 73% with MALME-3M melanoma; 40.8% with MDA-MB-231 breast; 26.1% in the test on RXF 393 renal; 51.9% with SF-268 CNS. Also, the growth in the test on SF-295 CNS was 46.7%; in the test on SF-539 CNS, 47.9%; in the test with UACC-257 melanoma, 81%; in the test on M14 melanoma it was 62.7%; in the test on HCT-15 colon it was 19.6%; in the test with HT29 colon, 5.49% (active). For the same compound, the growth in the test with SNB-75 CNS was 61.1%; in the test on U251 CNS, 21.1%; in the test on PC-3 prostate, 26.2%; in the test on SK-MEL-5 melanoma, 17.3%; with UACC-62 melanoma it was 60.6%; with SK-MEL-28 melanoma, 79.1%.
As for `COc1cc2c(c(OC)c1OC)C(=O)CC(c1cccc(NC(=O)c3cc(N)ccc3Cl)c1)O2` (stereo unspecified), the growth with DU-145 prostate was 47.3%; in the test with K-562 leukemia, 15.6%; in the test with MALME-3M melanoma it was 54%; with MDA-MB-231 breast it was 42.7%; with RXF 393 renal it was 46%; in the test on SF-268 CNS it was 60.4%. For the same compound, the growth is 78.9% in the test on SF-295 CNS; 56.6% in the test with SF-539 CNS; 64.9% with UACC-257 melanoma; 56% in the test on M14 melanoma; 22.3% in the test with HCT-15 colon; 79.9% in the test with HT29 colon. The growth in the test on SNB-75 CNS is 43.7%; in the test on U251 CNS, 65.6%; in the test on PC-3 prostate, 47.3%; with SK-MEL-5 melanoma, 35.8%; with UACC-62 melanoma, 61.7%; in the test on SK-MEL-28 melanoma, 56.8%.
Regarding `COc1ccc(C(=O)/C=C/c2ccc(Oc3nc(Nc4ccc(F)cc4)nc(N(C)C)n3)c(OC)c2)cc1`, the growth was 51.7% with DU-145 prostate; 26.4% with K-562 leukemia; 79% in the test with MALME-3M melanoma; 53.9% in the test on MDA-MB-231 breast; 50.6% in the test on RXF 393 renal; 51.8% in the test on SF-268 CNS. The growth in the test on SF-295 CNS is 51.5%; in the test with SF-539 CNS, 26.8%; in the test on UACC-257 melanoma, 42.5%; in the test on M14 melanoma, 65.1%; in the test on HCT-15 colon, 33.8%; in the test on HT29 colon, 59%. The growth in the test with SNB-75 CNS is 66.4%; in the test on U251 CNS, 11.4%; in the test on PC-3 prostate it was 50.5%; with SK-MEL-5 melanoma it was 32.9%; in the test with UACC-62 melanoma, 41%; in the test with SK-MEL-28 melanoma it was 76.7%.
As to `CC1(c2cc3cc(Br)ccc3oc2=O)NC(=O)c2c(/C=C/C(=O)OC3CC4CCC3(C)C4(C)C)cccc2N1` (stereo unspecified), the growth is 84.3% in the test with DU-145 prostate; 28.4% in the test with K-562 leukemia; 102% with MALME-3M melanoma; 98.2% with MDA-MB-231 breast; 75.2% in the test on RXF 393 renal; 82.8% with SF-268 CNS. Also, the growth in the test with SF-295 CNS is 64%; with SF-539 CNS it was 96.8%; in the test with UACC-257 melanoma it was 77%; in the test with M14 melanoma, 86%; with HCT-15 colon, 82.9%; with HT29 colon it was 88.7%. Further, the growth in the test with SNB-19 CNS is 72%; with U251 CNS, 69.8%; in the test with PC-3 prostate, 36.5%; in the test with SK-MEL-5 melanoma it was 74.5%; in the test on UACC-62 melanoma, 79.8%; in the test on LOX IMVI melanoma, 84.5%. Further, the growth in the test on SK-MEL-28 melanoma is 86.5%.
Consider `C=C1CCC2C3(C)COC(c4cccs4)OC3CCC2(C)C1CC(Sc1ccccc1)C1=CCOC1=O` (stereo unspecified), for which the growth with DU-145 prostate was 94.4%; with K-562 leukemia it was 40.7%; in the test with MALME-3M melanoma, 103%; in the test on MDA-MB-231 breast, 89.3%; in the test with RXF 393 renal, 107%; in the test with SF-268 CNS it was 96.6%. For the same compound, the growth in the test with SF-295 CNS is 92.5%; with SF-539 CNS, 95%; with UACC-257 melanoma it was 95.6%; in the test on M14 melanoma, 83.3%; in the test with HCT-15 colon, 44.3%; in the test with HT29 colon, 69.4%. The growth was 95.4% in the test on SNB-19 CNS; 69.1% in the test with U251 CNS; 53.5% with PC-3 prostate; 89.2% in the test on SK-MEL-5 melanoma; 71.7% in the test on UACC-62 melanoma; -77.9% (active) with LOX IMVI melanoma. Besides, the growth in the test with SK-MEL-28 melanoma is 99.4%.
Turning to `CCCCCCCCOc1cccc(S(=O)(=O)Nc2ccc(C)cc2C(=O)O)c1`, the growth in the test with DU-145 prostate is 102%; in the test with K-562 leukemia it was 83.8%; in the test on MALME-3M melanoma it was 96%; with MDA-MB-231 breast it was 105%; in the test on RXF 393 renal, 107%; in the test with SF-268 CNS, 99.2%. The growth with SF-295 CNS is 90%; in the test on SF-539 CNS, 97.6%; with UACC-257 melanoma, 96.7%; with M14 melanoma it was 100%; in the test on HCT-15 colon it was 92.4%; in the test on HT29 colon, 110%. Further, the growth in the test with SNB-75 CNS is 94.9%; with U251 CNS it was 91.5%; in the test on PC-3 prostate, 88.2%; in the test on SK-MEL-5 melanoma, 89.1%; with UACC-62 melanoma, 85.4%; with SK-MEL-28 melanoma it was 106%.

The values are drawn from PubChem BioAssay (NCI).
